The record followed here is PubChem BioAssay AID1508600 (Functional Genomics Laboratory (NCATS/FGL), 2020).

In all, about 53,000 sequences went through this assay and about 3,700 (7%) were called active. The entries come from a sample that favours actives as a whole. Values without a mark were called inactive.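 How the source made its calls: active means gene knockdowns whose robust z-score for IL-1 alpha signal is at least 2 or at most -2, so actives lie on both sides; inactive means the rest.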

The test can be described thus: Components of the Cytosolic LPS Sensing Pathway: Gene Identification via Genome-wide siRNA Screen. The conditions noted are these: RAW264.7 macrophages, IL-1a HTRF, actives lie on both sides, screened at 100 nM (by protocol), cells primed 5 h with Pam3CSK4 first. The text has this: Non-canonical inflammasome activation by cytosolic LPS is a critical component of the host response to Gram-negative bacterial infection, however we lack a comprehensive understanding of the cellular processes that control this pathway. Here we describe a genome-wide siRNA screen to identify genes regulating the mouse macrophage IL-1 alpha response to cytosolic LPS.
RAW264.7 cells were maintained in complete DMEM media, comprising DMEM with 4.5 g/L glucose, 10% FBS (Gemini Bio-Products, West Sacramento, CA), 2 mM Glutamine (Lonza) and 20 mM HEPES (Lonza), hereafter complete DMEM.
The RNAi screen was conducted in 384-well format using the Ambion Silencer Mouse Genome siRNA Library (#4391425), which consists of three unique, nonoverlapping, nonpooled siRNAs for each of 17,000 gene targets. siRNA reagents ([…]) were stamped into 384-well white flat-bottom microplates (Corning, 3570) using a Velocity11 VPrep liquid handling system (Agilent) integrated into a BioCel robotic platform (Agilent) in columns 1-22, leaving columns 23-24 empty for negative (Ambion, Negative control #1) and positive (mouse Casp4) controls, respectively. The median value of each plate's negative control column was used to normalize sample wells, and the positive control was used to assess transfection efficiency and assay performance.
Lipofectamine RNAiMAX Transfection Reagent ([…]; Invitrogen) was added in […] serum-free, antibiotic-free media to plate wells using a Thermo Scientific Matrix WellMate and Microplate Stacker. Plates were incubated for 45 min at room temperature to allow for the sufficient formation of siRNA-lipid complexes. Cells were seeded at a density of 1x10^4 cells per well in 20 microL media containing 20% (vol/vol) FBS without antibiotics. The final concentration of siRNA in each well was 100 nM. Cells were cultured for 48h at 37 degrees C in 5% CO2 before addition of […] of TLR ligand Pam3CSK4 for 5 hours. The medium was then removed, replaced with […] growth media and cell were transfected with […] of LipidA and TransIT-TKO (Mirus) for 24 hour. At the end of the LipidA treatment, […] of supernatant was transferred to a 384 Greiner Bio-one non-binding low volume plate and […] of IL-1a HTRF reagent (Cisbio, 62MIL1APEH) was added and incubated at room temperature overnight. The plates were read on an EnVision plate reader (PerkinElmer). Cell viability was measured by adding 20ul Cell Titer Glo to the original plate and running a luminescence read on the EnVision. The quantified IL-1a signal for each siRNA gene-targeted well was divided by the median of the negative control wells and multiplied by 100 to achieve a negative control normalized value for each well/siRNA. This normalized value was then used to generate a robust z-score by first taking the log of each value and then by subtracting the median and dividing by the […].
Background: TR-FRET usually uses a lanthanide donor and a delayed reading to cut background.
GCCUUGACGAUAGAUUAUUTT against Irf2: the z-score was 1.36. As for GGUGGCCAUCAAGAAGAUATT against Mapk7, the z-score was -0.749.

In the case of GGAAGAGGAGAAGAAAAAGTT against Syf2, the z-score is -1.25.

GCCACUUCCUGGAUAAGGATT against Ftl2-ps: the z-score is -2.88 (active). Regarding “CCACAUCAAGUCUAUCAUCTT against Ryr1”, the z-score is -1.19. For GCUCAACGAAACAAUACCGTT against Il2rb, the z-score is 0.737.

For CCUCAAUUUCGAAGACCCUTT against Asb6, the z-score is 1.84. Turning to GGACCAGCCAUACCUGUGATT against Ndufa7, the z-score is -1.93. As for GGAAGUAAAGCUCUACAAGTT against Vps28, the figure is 0.236; as for CGUGAAGGAAACUUUUCAGTT against Prmt9, -1.45; as for GGUGCUAUGUGCGUUUGAUTT against 9830107B12Rik, 1.97.

As for GAUGGUCCAGAGCGACUUCTT against Pou3f3, the z-score was 2.14 (active). On to GGAGAAGGAGAUGUCCAAUTT against Guca2b, for which the z-score is 0.777. With GCACUCAGCUAGGUGAAGATT against Hnrnpul1, the z-score is -0.186. As for GCUUUGAGACCUAAUGAUGTT against 1810024B03Rik, the figure is -0.469. With GGAAUUGGUUCAGAAAUAUTT against Rtn4, the z-score is 3.09 (active). As for GGAAUUUCAAAGAGACAAATT against Cyfip1, the figure is -0.423. As for GCGAUUGUCCAAGAAUUCCTT against Crcp, the figure is 0.822; as for GGGUCUGCCGUCAUCCAUATT against Acp6, -0.563. On to GGAGAAAAUUCAAGUCACCTT against Olfr663, for which the z-score is 0.215. Consider GGAGUUUUCAGCAACAAAUTT against Fgf5, for which the z-score is -0.829. In the case of GGCUAAUCACCAAUUUCUUTT against Derl2 it was -1.19. As for GGUUAAAAGAGGUGAUUAGTT against Mtfp1, the z-score is 1.9. As for CGGCAUCAUUCAUUCAUUATT against Pacrgl, the z-score is 2.01 (active).

In the case of GCUGGUGAACCAAAAACUCTT against Ccdc3, the z-score was -0.366. Turning to GCAUUAUCUGUGAAAAUCCTT against En2, the z-score was 0.262. As for GCUGAAUGAUAUGGAACCUTT against Vapa, the figure is -1.76; as for GGCAAAGAGUGGUAAGAGUTT against Olfr1166, -2.72 (active). With GGCAACUGUUGUAAAUCAATT against Veph1, the z-score was -1.01. In the case of GCUCCUCUCCAAGGUCAUUTT against Olfr96 it was 0.652; in that of GGGCUAUCUAUCAUAGUUUTT against Scp2, 1.17; in that of GGCUAUGGCUUUUGUAUGUTT against Arpin, -0.0747. In the case of GAGAAACCUGCCUCAUCUCTT against Spata3 it was -0.0842. As for GGAACGUGUUCAAAAGAGUTT against Sos1, the figure is 2.22 (active). Turning to GGGAAGGAUUAUGUCAAAUTT against Kit, the z-score is 0.328.

Turning to GGACCCUCUAGAUGACCAATT against Trem2, the z-score was -1.09. Take GCAUUUUUCGUUAGGAAAATT against Esco2: the z-score was 3.13 (active). With GGUUGAAGCAGAAGAUAAUTT against Asnsd1, the z-score is -2.2 (active). Consider GGAUUCUGGGCUGAAUGGGTT against Pcdh18, for which the z-score is -0.491.

With CGAUUCAAGGUAACAUAGATT against Esrrg, the z-score was 1.66. GCCACACUUAAGUCAGACCTT against Tprn: the z-score is 0.597. Consider “CCAGACCUGUGGUAAUCUATT against D3Ertd751e”, for which the z-score was -0.875. GGUCCUUGUACAACCACCCTT against Acd: the z-score is 0.516. As for CGGGCAGUACUAUGAUUUGTT against Ppp1cc, the figure is 2.09 (active); as for “GCCAUCCUUGUGCUAAGAGTT against Ifna4”, -0.604; as for GAGCUCCUCUGCUUUCUCUTT against Ms4a6d, -2.74 (active). Consider CCCUGCUCUCACUUGUUUATT against Olfr643, for which the z-score was -0.446.

For GGCCAAAGUCGAAUCAUAUTT against Prmt2, the z-score is -0.252. In the case of GGGACAAUACCAAUUUCUCTT against Car15 it was -0.209; in that of GGGAUCAUCUCUUUUGCUGTT against Olfr720, -1.33.

In the case of CCUUAGGUCUAAGUAAUCUTT against Dnase1l1, the z-score is 2.3 (active). In the case of GGUGUCUGACUUUAAGAAGTT against Foxred1 it was -0.247; in that of GACAAAACAAUUUCCUAUGTT against Olfr805, -0.318.

As to GGGAGGAACAUCACCUCAGTT against Vmn2r123, the z-score was 0.327. In the case of GGAACCAAUCUUGGUCUCATT against Tln2 it was -0.66; in that of CCAUAGGUAUGUUAAUCGATT against Polr1b, -0.426.

For the sequence GGGCAGAGUGAUGUUGUCATT against Gsdmd, the z-score is -3.34 (active).

CCAAAACUAGGAAGAAACATT against Olfr716: the z-score is -2.3 (active).

GGAUGUUAACAUUGAGCAATT against Asb11: the z-score is -0.0828.

As for GGCUAAAGUGAGCUCUUCATT against Nob1, the z-score was -0.947. As for GGUGAUACCUCUGUCCUGGTT against Exosc5, the figure is -1.17; as for GGAAGCUGCACGGCAACUUTT against Btn2a2, -0.132; as for GGAGAAAUAAAUGACUUGCTT against Zswim2, -0.762.

Take GGAACCUACUUGUUACCUUTT against Nlrp5: the z-score was 0.731. As to GCUCUGCUAACUUACAUCUTT against Mtmr11, the z-score was 1.75. For the sequence CCAUAUUGAAACCUCAUUUTT against Fam126a, the z-score is -2.33 (active). As to AGUAUUCUUUGCUUUCCUUTT against Olfr822, the z-score is 0.731. In the case of GGAGAUUGGGAUCAAUUAGTT against Sall3, the z-score is 0.576. As for GCAAAUUUUAUCAACCGCATT against Mical3, the figure is -0.0618. Consider “GCAUAUAACCGAGUUGAUUTT against Cdcp1”, for which the z-score was 0.183. In the case of GCCACACCAAUAGAAGUGUTT against Csnk1g3 it was -2.42 (active); in that of CGUGGAACAUAAGAAUGGATT against Gapdhs, 0.269; in that of GCUGUUCUAUCAGACCUUUTT against Cyp2b10, -0.236. As for GGGAGAUUGCAUUUGGAGCTT against Olfr678, the z-score was 0.317. In the case of GGGAGACGGCGAGGUUUUATT against Arl6ip4 it was 2.89 (active); in that of GGUGCAGUUCAGCAACAAGTT against Mat2b, -1.65.

On to GCUAUCCAGAUUGGUGUUATT against Tatdn1, for which the z-score was 1.7. As for GGCCUUGCACUUCAGUUUCTT against Mfsd4b1, the figure is -0.436. In the case of GCAAGGUCAAUCAAUCGUATT against Taar1 it was 0.548; in that of GGACUAAACAGAUUCACUATT against Rnase9, -2.42 (active). GCAGAUGCUUCGGUGAAAATT against Defb15: the z-score is 0.998. On to GGUGUUACCCUCCUUAGAGTT against Tmem230, for which the z-score was -1.03. As for GGGAAUGCACUACAACUACTT against Chpf, the figure is 1.16; as for GCUUCACCUGACAAUGACUTT against Tsc22d3, 1.2; as for CGAGAAUUCCUUGCUCUAATT against Mgat4a, 0.194. As for GGAUUCUUGGAGCUCAUUATT against Stag3, the figure is -2.46 (active); as for GGAGGCAGCAGUUAUUGUGTT against Ly6a, -0.486. As to GUAGUAACCAGAUCUUAUATT against Vmn1r29, the z-score was 0.496.

In the case of GGAAAGGUAAUGCAUCACATT against Rev3l, the z-score was -1.68. Take GGAAACAAGGGACUCUGUATT against Col4a4: the z-score was 0.906. In the case of GGCAUAUUCCGUUUUUAAATT against Pafah1b1 it was -1.09. In the case of GGGCAAAUCCUUUAGUUUGTT against Siae, the z-score is -0.62.

With GCGAUCACAGACAUCAUUGTT against Rabgef1, the z-score was -0.423. As for GGACAAGGCAACACAUACCTT against Csnk1a1, the figure is 2.58 (active); as for GGUGUUGAGAAGAAAAAUATT against Spz1, 1.68; as for CCAGUGCAGGACCUCAUUUTT against Sod1, -2.06 (active). As for GGAUGUCUAGUUAUACAUUTT against Mbd3l1, the figure is 1.21. In the case of GGUACGUGAGAGAAUUCUGTT against Trem2 it was 3.14 (active); in that of GGAAGUAACCACAUCCUAUTT against Epn2, -0.628; in that of GGAUAUAGGUGUGAUCUAGTT against Mxra7, 0.9. As to GGAAGAAACAUGUAUCAUGTT against Tff1, the z-score is 0.556. As for GCUGAACGAUGACUAUCCCTT against Cryba4, the figure is 2.2 (active); as for GGUUUGCUACACUUCAGAATT against Xpr1, 0.101. In the case of GACCUACCAGAUGAAGGUCTT against Vmn1r28 it was 0.29. As for GCACAUUUUAGCCUAAUGGTT against Tpm3, the figure is -0.785; as for GCGAUACCGUGCCAUGUUUTT against Dohh, -1.21; as for GCAAAGACGAAAUGCCGAGTT against Ttc32, -0.23. Consider GCCUAUUUCCGUGAACCCGTT against Mgmt, for which the z-score was -1.04.
